Records with an inconclusive call do not appear. Activity calls are given as the source filed them. Calls follow the shape of the dose curve; as a rule, active = well fitted inhibition curve with a large enough effect; inconclusive = small, poorly fitted or top-dose-only effect; inactive = flat fitted curve, though single readings scatter. Peptide text beside a SMILES is read from it.
test system: CRL-7250; assay: qHTS assay to identify novel small-molecules to repurpose for Merkel cell carcinoma treatment (AID 1296009); conditions: MCC and control cell lines, CellTiter-Glo viability, 72 h; series mostly up to 92 µM; activity change, negative = cytotoxicity: at the top concentration; also: nearly all actives have a fitted effect of over 60% in size
In short: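 After compound transfer in DMSO, plates were kept 72 hr at 37 degree celsius. Luminescent ATP signal from CellTiter-Glo served as viability measure, normalized against DMSO and no-cell controls.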

SMILES | outcome
C/C=C/[C@@H]1C=C[C@@H]2C[C@H](C)CC[C@H]2[C@]1(C)/C(O)=C1/C(=O)[C@@H](CO)N(C)C1=O | inactive
CC(=O)c1c(O)cc2cccc3c2c1CC(C)(O)O3 (stereo not given) | inactive
CC#C[C@@H](CC(=O)O)c1ccc(OCc2ccc(CN3CCC4(C=Cc5ccccc54)CC3)s2)cc1 | inactive
NC(=O)C(O[C@@H]1O[C@H](CO[C@@H]2O[C@H](CO)[C@@H](O)[C@H](O)[C@H]2O)[C@@H](O)[C@H](O)[C@H]1O)c1ccccc1 (stereo not given in full) | inactive [at 17.4 µM]
COC(=O)C1=COC(O[C@@H]2O[C@H](COC(=O)/C=C/c3ccc(O)cc3)[C@@H](O)[C@H](O)[C@H]2O)C2C(CO)=CCC12 (stereo not given in full) | inactive [at 17.4 µM]
CC1CCC2(C(=O)OC3OC(CO)C(O)C(O)C3O)CCC3(C)C(=CCC4C5(C)CCC(O)C(C)(CO)C5CCC43C)C2C1(C)O (stereo not given) | inactive [at 17.4 µM]
C/C=C(\C)C(=O)O[C@H]1[C@@H](O[C@]2(COC(=O)CC(C)C)O[C@H](COC(=O)C(C)C)[C@@H](OC(C)=O)[C@@H]2O)O[C@H](COC(C)=O)[C@@H](O)[C@@H]1O | inactive [at 17.4 µM]
NC(=O)c1cccc2[nH]c(-c3ccc(C4CCCN4)cc3F)nc12 (stereo not given) | inactive
COc1c2c(c(C)c3c1C(=O)OC3)O[C@@]1(C)CC(O)C(C(C)(C)O)[C@](C)(CCC(=O)O)[C@H]1C2 (stereo not given in full) | inactive [at 17.4 µM]
OCC1=CC[C@@H]2C=CO[C@@H](O[C@@H]3O[C@H](CO)[C@@H](O)[C@H](O)[C@H]3O)[C@H]12 | inactive
CC1=CC(=O)CC(C)(CO[C@@H]2O[C@H](CO)[C@@H](O)[C@H](O)[C@H]2O)C1(O)/C=C/C(C)=C/C(=O)O (stereo not given in full) | inactive [at 17.4 µM]
CC1(C)CC[C@]2(C(=O)O)CC[C@]3(C)C(=CCC4[C@@]5(C)CC[C@H](O)C(C)(C)C5CC[C@]43C)C2C1 (stereo not given in full) | inactive [at 17.4 µM]
C[C@@H]1C(=O)O[C@H]2[C@H]1CC[C@@]1(C)C(=O)C=C[C@](C)(O)[C@H]21 | inactive
C[C@@H](O)[C@H](N)C(=O)N1CCC[C@H]1C(=O)N1CCC[C@H]1C(=O)N[C@H](C(N)=O)[C@@H](C)O (H-TPPT-NH2) | inactive [at 9.27 µM]
O=C(NCc1ccc(F)cc1)C(=O)c1c[nH]c2ccccc12 | inactive
Cn1c(=O)c2nc(/C=C/c3cccc(Cl)c3)n(C)c2n(C)c1=O | inactive [at 92 µM]
Cc1c(CN(C)C(=O)/C=C/c2cnc3c(c2)CCC(=O)N3)oc2ccccc12 | inactive
C=C1CC[C@@]2(OC1)O[C@H]1CC3C4CC=C5C[C@@H](O[C@@H]6O[C@@H](C)[C@H](O)[C@@H](O)[C@H]6O)C[C@@H](O[C@@H]6O[C@H](C)[C@H](O)[C@H](O)[C@H]6O[C@@H]6O[C@@H](C)[C@H](O)[C@@H](O)[C@H]6O)[C@]5(C)C4CC[C@]3(C)[C@H]1[C@@H]2C (stereo not given in full) | inactive [at 9.27 µM]
C[C@H]1[C@H](C)CC[C@]2(C(=O)O)CC[C@]3(C)C(=CCC4[C@@]5(C)C[C@@H](O)[C@H](O)C(C)(C)C5CC[C@]43C)[C@H]12 (stereo not given in full) | inactive [at 17.4 µM]
CCCCCOC(=O)Nc1nc(=O)n(C2O[C@H](C)[C@@H](O)[C@H]2O)cc1F (stereo not given in full) | inactive
C=C1C(O)CC2C(C(=O)O)=COC(O[C@@H]3O[C@H](COC(=O)c4ccc(O)cc4)[C@@H](O)[C@H](O)[C@H]3O)C12 (stereo not given in full) | inactive [at 17.4 µM]
Cc1ccc(NC(=O)C(=O)NC2CC(C)(C)NC(C)(C)C2)cc1 | inactive
CCC(C)/C=C(C)/C=C/C1=CC2=C(Cl)C(=O)C(C)(OC(C)=O)C(=O)C2=CN1CCCC(=O)O (stereo not given) | inactive [at 17.4 µM]
CCCSc1nc(NC2CC2c2ccc(F)c(F)c2)c2nnn(C3CC(OCCO)C(O)C3O)c2n1 (stereo not given) | inactive
COc1cc(C(O)C(CO)Oc2ccc(CCCO[C@@H]3O[C@@H](C)[C@H](O)[C@@H](O)[C@H]3O)cc2OC)ccc1O (stereo not given in full) | inactive [at 17.4 µM]
CC(=O)/C=C/C1(O)C(C)CC(O[C@@H]2O[C@H](CO)[C@@H](O)[C@H](O)[C@H]2O)CC1(C)C (stereo not given in full) | inactive [at 17.4 µM]
C=C(C)[C@@H](C)[C@H]1O[C@]23C[C@]4(CO2)C(CCC2[C@@]5(C)CC[C@H](O[C@@H]6OC[C@H](O)[C@H](O[C@@H]7O[C@H](CO)[C@@H](O)[C@H](O)[C@H]7O)[C@H]6O[C@@H]6O[C@@H](CO)[C@H](O)[C@H]6O)C(C)(C)C5CC[C@]24C)C3[C@@](C)(O)[C@@H]1OC(C)=O (stereo not given in full) | inactive [at 9.27 µM]
COc1ccc(C2Oc3c(OC)cc(CCCO)cc3C2COC2OC(CO)C(O)C(O)C2O)cc1OC (stereo not given) | inactive [at 17.4 µM]
C/C(=C\CCC1(C)C2CCC(C2)C1(C)O)C(=O)O (stereo not given) | inactive
CC(=C\C(C)O)/C=C(\C)C(=O)CC1CC(CC(N)=O)CC(=O)O1 (stereo not given) | inactive

— PubChem BioAssay (NCATS)
